# From PubChem BioAssay
# Only some compounds are listed: those with a hit (about 28% of all), similar ones and a draw of the others.
# CYP2C9 inh – human CYP2C9 inhibition. P11712. CYP2C9 Supersomes, luciferin-H conversion, luminescence. inhibition, % at 5 µM. actives 20% (n = 96,000);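 active = blocking of liver enzyme CYP2C9 beyond about 50% at 5 µM, limit read from the data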
# Target sequence (P11712 whole entry, looked up): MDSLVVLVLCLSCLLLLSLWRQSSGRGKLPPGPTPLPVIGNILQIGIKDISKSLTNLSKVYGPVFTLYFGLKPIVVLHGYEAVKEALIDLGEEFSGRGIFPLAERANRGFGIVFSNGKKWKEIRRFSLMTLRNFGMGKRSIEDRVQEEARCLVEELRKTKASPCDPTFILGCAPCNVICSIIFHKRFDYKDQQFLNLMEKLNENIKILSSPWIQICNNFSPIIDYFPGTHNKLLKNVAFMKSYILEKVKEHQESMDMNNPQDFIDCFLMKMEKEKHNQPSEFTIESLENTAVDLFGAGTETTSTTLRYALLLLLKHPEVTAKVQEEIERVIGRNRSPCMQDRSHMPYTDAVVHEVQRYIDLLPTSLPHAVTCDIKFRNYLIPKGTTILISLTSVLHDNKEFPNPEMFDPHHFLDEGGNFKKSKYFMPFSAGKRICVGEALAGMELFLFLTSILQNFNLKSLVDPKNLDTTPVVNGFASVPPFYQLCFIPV
# CYP2C19 act – activators of human cytochrome P450 2C19. P33261. 96,000 tested, under 10 active. activation factor at 5 µM. recombinant CYP2C19, luciferin-H EGE luminescence; hits give high values; 0 = fully inhibited enzyme, 1 = untreated enzyme;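 active = activation factor of at least 2 at 5 µM in the primary screen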;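 note: 0 = wells with 2.5 mM tranylcypromine and 1 = vehicle-only wells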
# CYP2C9 activ – CYP2C9 (human) activation | P11712 | recombinant CYP2C9, luciferin-H conversion, luminescence; hits give high values; factor 1 = untreated enzyme, 0 = blocked | activation factor at 5 µM | actives 1.4% (n = 96,000) | AID 1024;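 active = activation factor of 2 or more for CYP2C9 at a 5 µM dose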;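 note: 0 = sulfaphenazole-blocked wells and 1 = vehicle-only wells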
# Pyk2 oligo antag – Pyk2 (human) oligomerization antagonism. actives 0.83% (n = 99,000). Q293 cells, Pyk2 FERM NanoBiT luminescence; hits give low values. z-score (the deposit names both 25 µM and 10 µM). Q14289. AID 1347419;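 active = Z-score of -3 or lower, scaled per plate to the spread of control and sample wells; inactive = z-score above -3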;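 note: negative z-score means lost luminescence so less FERM oligomerization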
# CYP2C19 inhib – human CYP2C19 inhibition; inhibition, % at 5 µM; CYP2C19 Supersomes, luciferin-H EGE luminescence, 30 min; actives 21% (n = 96,000); P33261; AID 778;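 active = CYP2C19 inhibition above a set limit at 5 µM in the primary screen, cut at about 50% in these data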;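 note: plate controls were negative control wells for no effect and 2.5 mM tranylcypromine positive control for full effect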
# Starred values were filed as active, the others as inactive; . = not tested or not shown.
SMILES,CYP2C9 inh,CYP2C19 act,CYP2C9 activ,Pyk2 oligo antag,CYP2C19 inhib
CCOc1ccccc1-n1c(SCC(N)=O)nc2ccccc2c1=O,42.6,0.4,0.6,-0.68,59.3*
COc1ccc(S(=O)(=O)C(C#N)c2nc3ccccc3nc2N2CCCC(C)C2)cc1 (stereo not drawn),93.3*,0.1,0.1,-0.79,86.3*
FC(F)(F)c1cc(-c2ccco2)nc(NCCc2ccccc2)n1,38.2,0.9,0.6,-1.1,12.4
COc1ccc(CNC(=O)C2CC(c3cccc([N+](=O)[O-])c3)=NO2)cc1 (stereo not drawn),-13.4,0.8,1.1,.,22.1
O=C(NC1CCCCC1)C12CC3CC(C1)CC(n1cncn1)(C3)C2,-0.1,1.1,1,0.29,-5.0
COCCn1c(C)cc(C(=O)COC(=O)CCc2ccc(S(=O)(=O)N3CCOCC3)cc2)c1C,-5.5,1,1.1,-0.25,0.0
CC(C)NC(C(=O)Nc1cc(Cl)cc(Cl)c1)c1ccccc1 (stereo not drawn),72.2*,0.3,0.3,-0.16,71.0*
CSc1cccc(-n2cc(-c3ccc4c(c3)OCO4)[nH]c2=O)c1,16.9,0.7,0.8,-0.23,32.7
CCCCn1c(SCC(=O)Nc2cccc(OC)c2)nc2ccc(N3CCOCC3)cc2c1=O,96.2*,0.2,0,-0.64,83.1*
O=C(O)CC/C(=N\Nc1ccc(S(=O)(=O)N2CCCC2)cc1[N+](=O)[O-])c1cccs1,98.7*,0.9,0,-1.81,5.2
CC1(C)SC(=S)N(Cc2ccc3c(c2)OCO3)C1N(O)C(=O)NC1CCCCC1 (stereo not drawn),71.8*,0.6,0.3,-1.96,42.0
COc1ccccc1CNC(=O)C1CC(=O)N(c2ccc(C)c(C)c2)C1 (stereo not drawn),-152.4,0.4,2.5*,-0.17,57.9*
CCc1ccc(NC(=S)NC2CC3CCCC(C2)N3Cc2cccs2)cc1 (stereo not drawn),30.5,0.7,0.7,-0.05,30.2
CC(CCc1ccco1)NC(=O)Cn1nc(Cc2ccncc2)c2ccccc2c1=O (stereo not drawn),86.2*,0.2,0.1,.,84.5*
CCCCOC(=O)n1c(SCC(=O)N(CC)CC)nc2ccccc21,86.0*,0.6,0.1,-0.29,38.8
C=CCn1c2ccccc2c2nnc(SCc3ccc4nonc4c3)nc21,83.9*,0.2,0.2,-1.36,83.8*
CC(=O)OCc1c(C(F)(F)F)nn(C)c1Sc1ccccc1,15.8,0.1,0.8,0.54,89.7*
C=C(C)CNC(=S)NNC(=O)CCn1c2ccc(Cl)cc2c2cc(Cl)ccc21,.,.,.,0.23,.
CCOC(=O)c1cc2cc(F)ccc2nc1C,10.8,0.7,0.9,0.71,28.0
CCCCn1c(=NC(=O)c2ccc3c(c2)OCO3)c(C#N)cc2c(=O)n3cccc(C)c3nc21,57.3*,0.6,0.4,-0.94,35.7
COc1cc(-c2nnc(SCC(=O)c3ccccc3)o2)cc(OC)c1OC,10.8,0.6,0.9,-0.29,36.9
O=C(c1cccnc1)N1CCN(Cc2cccc(Br)c2)CC1,27.1,0.1,0.7,1.4,94.3*
O=C(Nc1ccccc1N1CCOCC1)c1ccccc1NS(=O)(=O)c1ccc(F)cc1,77.8*,0.4,0.2,0.13,58.2*
Cc1cc(C(F)(F)F)n(-c2nc(C(=O)N/N=C/c3ccc(F)cc3)cs2)n1,55.2*,0.8,0.4,-0.73,18.9
O=C(c1csc2ccccc12)n1cccn1,-5.6,0.9,1.1,0.28,5.6
SMILES,CYP2C9 inh,CYP2C19 act,CYP2C9 activ,Pyk2 oligo antag,CYP2C19 inhib
Cc1nn(-c2nnc(C)c(=O)[nH]2)c(C)c1SCC(=O)Nc1ccc(C(C)C)cc1,25.3,1.1,0.7,-0.53,-8.0
CCOC(=O)c1sc(NS(=O)(=O)c2ccc(NC(C)=O)cc2)nc1C,44.8,0.8,0.6,0.99,15.3
CC(=O)N1C(=O)C2(C(C#N)=C(N)Oc3cc(C)oc(=O)c32)c2ccccc21 (stereo not drawn),88.5*,0.5,0.1,-0.39,49.5
N#C/C(=C1/CCCCCN1)c1nc2ccccc2s1,2.7,1,1,-1.04,-4.8
CCOc1ccc2nc(NC(=O)CN3CCC(n4nnc5cc(F)ccc54)CC3)sc2c1,86.0*,0.2,0.1,-3.3*,79.6*
COc1cccc(CNC(=O)CCNS(=O)(=O)c2cccs2)c1,5.8,0.1,0.9,0.26,90.1*
COc1ccc(NC(=O)CSc2nc(C)cc(C(F)(F)F)n2)cc1,-58.9,0.4,1.6,0.41,64.8*
COc1ccccc1Oc1nc(-c2ccccc2)cc(C)c1S(C)(=O)=O,12.3,0.9,0.9,-3.53*,10.0
Clc1ncnc2scc(C3COc4ccccc4O3)c12 (stereo not drawn),.,.,.,0.19,.
CCOC(=O)CN(C(=O)CSc1nnc2c(n1)[nH]c1ccc(F)cc12)c1ccccc1,74.9*,0,0.3,-1.81,100.2*
CC(=O)c1sc2nc(-c3cccs3)cc(C(F)(F)F)c2c1N,67.2*,0.4,0.3,-1.24,57.6*
CC(=O)Nc1ccc(NC(=S)Nc2ccccc2)cc1,2.8,0.6,1,-0.21,36.5
